Compound activity as filed in PubChem BioAssay.
This is a sample that favours compounds with a hit; in the whole collection about 1.8% have one here.
PKD1 kinase inh = inhibitors of human PKD1 kinase, biochemical, fluorescence polarization. Serine/threonine-protein kinase D1 (Homo sapiens), Q15139. PKD1 kinase fluorescence polarization assay. inhibition, % (test concentration not listed). 0.056% of 200,000 active. AID 797, 2007
VLA-4 inh = inhibition in human VLA-4 binding assay, primary screen, VLA-4 allosteric modulator project, MLPCN library, flow cytometry, VLA-4 expressing cells; 0.2% of 330,000 active; Integrin alpha-4 (Homo sapiens), P13612; AID 2557, 2010; inhibition, % (about 7 µM as worked out from the volumes in the protocol); ligand binding flow cytometry
Pemphigus Ab inh = inhibitors of pemphigus antibody binding to DSG3, primary screen, biochemical, bead-based, flow cytometry, scFv-GFP; 0.48% of 310,000 active; Desmoglein-3 (Homo sapiens), P32926; binding (percent of control), % at 10 µM; DSG3-coupled beads, scFv-anti-DSG3-GFP binding; active compounds read low; AID 588358, 2011;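 active = binding more than 3 SD below its plate's average and above zero; inconclusive = below that plate limit but binding exactly zero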;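 also: hits lower antibody fragment binding to DSG3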
GRK2 inh = compounds blocking aptamer binding on GRK2 – biochemical, human GRK2, bead flow cytometry, HTS, primary screen; FAM-aptamer displacement from GRK2; 0.59% of 330,000 active; inhibition of aptamer binding, % at 10 µM; Beta-adrenergic receptor kinase 1 (Homo sapiens), P25098;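 active = inhibition of aptamer binding above 40%, roughly 3 SD of noise, on plates passing a quality check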;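 also: median bead fluorescence of bound FAM aptamer so fluorescent compounds give negative values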
HDAC3 inh = HDAC3 deacetylase inhibitors, primary screen, biochemical, fluorescence, cell-free homogeneous; Histone deacetylase 3 (Homo sapiens), O15379; recombinant HDAC3, fluorogenic peptide/trypsin coupled; inhibition, % at 8.3 µM; 0.15% of 320,000 active; AID 2718, 2010; in the data active = inhibition above about 26%, passing the limit was not always enough; inconclusive = no clear call, values can overlap the other calls
Target sequence (O15379 whole entry, looked up): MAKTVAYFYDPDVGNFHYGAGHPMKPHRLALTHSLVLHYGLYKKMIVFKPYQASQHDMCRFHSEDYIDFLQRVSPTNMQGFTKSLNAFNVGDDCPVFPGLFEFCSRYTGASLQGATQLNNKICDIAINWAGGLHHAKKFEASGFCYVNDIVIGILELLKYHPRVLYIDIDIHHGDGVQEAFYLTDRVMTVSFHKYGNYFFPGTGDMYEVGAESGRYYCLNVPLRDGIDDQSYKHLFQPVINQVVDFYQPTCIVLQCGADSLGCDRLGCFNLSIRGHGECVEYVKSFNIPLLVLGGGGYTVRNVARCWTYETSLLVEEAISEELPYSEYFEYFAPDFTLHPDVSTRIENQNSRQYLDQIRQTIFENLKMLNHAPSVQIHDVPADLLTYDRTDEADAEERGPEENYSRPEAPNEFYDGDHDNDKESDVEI
LANA-H2B inh = blockers of LANA interaction with H2A/H2B – biochemical, FP readout, HTS, primary screen. cell-free LANA-H2A/H2B peptide, fluorescence polarization. inhibition, % (concentration not given with the values). AID 2629, 2010. Protein LANA1 (Human herpesvirus 8 type P (isolate GK18)), Q9QR71. 0.6% of 320,000 active; in the data active = inhibition mostly above about 10%, no sharp cut-off; inactive = mostly below about 6.7%
VLA-4 allo CP = retest of VLA-4 allosteric modulators, confirmation, cell-based, cherry-picked plates, U937, HUTS-21 LIBS antibody; U937 cells, HUTS-21 LIBS mAb binding, flow cytometry; LDV ligand present at threefold Kd; AID 2813, 2010; shares compounds with VLA-4 inh; inhibition, % at 6.7 µM; 2% of 1,300 active; in the data active = inhibition above about 40%;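 also: 0% = ligand without compound and 100% = no ligand background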
* = called active by the depositor; i = inactive; ? = inconclusive; · = no result given. Rule as the data show it, unless noted: active = inhibition above about 50%; inactive = the rest.

SMILES	PKD1 kinase inh	VLA-4 inh	Pemphigus Ab inh	GRK2 inh	HDAC3 inh	LANA-H2B inh	VLA-4 allo CP
COc1ccccc1-c1sc2ccccc2c1-c1ccc(OCCN2CCCCC2)cc1	·	·	104.8	0.0	·	·	0.0
O=C(NN1CCOCC1)c1cccc(Cl)c1	·	2.8	·	3.0	-5.4	2.2	·
O=C(CSc1n[nH]c(=O)[nH]c1=O)N1CCCCCC1	·	3.6	87.5	4.0	13.1	2.7	·
COc1cc(C(=O)ON=C2C=C(C)C(=O)C(C)=C2)cc(OC)c1OC	13.8	11.5	98.0	2.0	20.0	-4.5	·
COc1ccc(OC)c(NC(=O)NCc2ccc(F)cc2)c1	-0.1	-1.0	89.3	0.0	-0.4	-4.3	·
C=CCO/N=C(/CCC)C1=C(N)CC(C)(C)CC1=O	-3.5	4.4	98.4	1.0	0.0	-0.8	·
COC(=O)[C@]1(Cc2ccccc2)N[C@H](CN(C)C(=O)c2ccc(C(C)(C)C)cc2)[C@@H]2C(=O)N(Cc3ccccc3)C(=O)[C@@H]21	·	14.8	96.3	0.0	·	·	0.6
O=C(Nc1nc2ccccc2[nH]1)C1CCN(C(=O)c2ccc(F)cc2)CC1	·	-2.1	95.3	0.0	1.7	0.1	·
Cc1ccccc1C(=O)N1CCC(C(=O)NC2CCCC2)CC1	·	-8.5	·	0.0	1.4	2.7	·
O=C(Nc1nnc(-c2ccco2)o1)C1CC1	0.7	-4.0	89.3	1.0	9.6	-0.9	·
CN(C)c1ccc(Cl)c(NC(N)=S)c1	·	·	105.0	·	·	·	·
CCc1ccccc1N(CC(=O)NC1CCCC1)C(=O)CNC(=O)c1cccs1	·	-4.9	96.1	0.0	1.3	0.5	·
COc1ccc(-c2noc(CCC(=O)NCCCN3CCN(c4ccc(F)cc4)CC3)n2)cc1	-7.2	56.7*	84.5	0.0	-3.8	9.7	-5.8
O=C(CNc1ccccc1)NN=C1CCCC1	2.3	-1.9	100.2	1.0	-2.6	6.1	·
COC(=O)[C@H]1C[C@@]2(O)CN(S(=O)(=O)c3ccc(C)cc3)C[C@@]2(OC(=O)Nc2cccs2)C[C@H]1C(=O)OC	·	·	108.0	·	·	·	·
CCCN(C(=O)c1ccccc1N)c1c(C)n(C)n(-c2ccccc2)c1=O	1.5	-0.9	·	2.0	9.6	-4.8	-9.5
O=C(COC(=O)c1ccccc1Cl)NC1CCCCCC1	·	-5.8	100.0	0.0	-0.3	4.0	-4.9
COc1cc(CC(=O)OCC(=O)c2ccc3c(c2)OCCO3)cc(OC)c1OC	-3.2	91.0*	90.2	0.0	0.5	-0.6	-5.8
CCCN(CC(=O)Nc1ccccc1OC)C(=O)Cn1c(=O)oc2ccccc21	·	·	108.6	·	·	·	2.9
CCOC(=O)c1c(N2C(=O)C=CC2=O)sc(C)c1C	-1.1	50.3*	114.6	0.0	-2.5	-3.9	32.0
CNS(=O)(=O)c1cccc(C(=O)NCC(c2ccco2)N(C)C)c1 (stereo unspecified)	·	-2.9	105.4	15.0	3.7	0.7	·
Cn1nnnc1SCC(=O)N1CCN(S(=O)(=O)c2ccccc2)CC1	-0.2	50.6*	110.0	3.0	-4.3	-1.2	5.3
CCOc1ccc(NC(=O)CN(C)C(=O)c2ccc(COc3ccccc3)o2)cc1OCC	·	53.6*	118.2	1.0	-7.5	2.5	-4.9
COc1cc(C(=O)NCCCC2CCCC2)ccc1OC1CCN(C(C)=O)CC1	·	·	105.9	·	·	·	·
O=[N+]([O-])c1ccc(N2CCN(Cc3ccccc3)CC2)nc1	-9.6	1.1	97.0	0.0	5.2	0.7	·
SMILES	PKD1 kinase inh	VLA-4 inh	Pemphigus Ab inh	GRK2 inh	HDAC3 inh	LANA-H2B inh	VLA-4 allo CP
Cc1cc(C(=O)NNCc2ccccc2)no1	·	55.6*	·	0.0	4.6	-2.4	6.4
CCCCNC(=O)c1ccc(CS(=O)(=O)c2cccc(C(F)(F)F)c2)o1	4.8	9.4	109.7	0.0	2.0	-4.7	·
Cc1ccnc(NS(=O)(=O)c2ccc(N)cc2)n1	1.4	7.2	98.9	4.0	4.8	-2.2	-0.8
Cc1ccc(S(=O)(=O)n2nc(OC(=O)c3cccs3)cc2N)cc1	-6.1	24.3	·	0.0	9.0	3.0	·
O=C(CCSc1ccc(Br)cc1)c1ccc(O)cc1	·	40.5	97.8	4.0	4.9	0.8	-12.6
COc1ccc(-n2c(=O)[nH]cc(C(=O)Nc3ccccc3)c2=O)cc1	6.5	54.8*	101.6	3.0	0.1	-0.4	1.3
Cc1ccc(C(c2ccc(C)c(C)c2)C(O)C2OC(=O)C(O)C2O)cc1C (stereo unspecified)	·	·	101.5	·	·	·	·
COc1cccc(-c2cc(=O)c3cc(NC(=O)c4ccc(Cl)cc4)ccc3[nH]2)c1	-11.8	50.1*	101.6	0.0	8.0	-2.0	-2.1
CC(C)(C)OC(=O)n1cc(C(=O)c2ccccc2O)cn1	·	50.2*	104.9	1.0	-2.6	-0.6	7.0
CCCCNS(=O)(=O)c1ccc(NS(=O)(=O)c2c(C)cc(C)cc2C)cc1	-8.7	-1.9	94.3	3.0	4.8	1.4	·
O=C(Nc1ccccc1Cl)c1cc(S(=O)(=O)N2CCCCC2)ccc1N1CCOCC1	0.1	-9.5	93.4	3.0	-2.8	-3.2	5.4
Cc1ccc(Oc2cnc3ccccc3n2)cc1	-0.8	52.6*	106.5	0.0	-3.3	3.8	-5.0
CC(=O)c1ccc(N2CCN(C(=O)c3cc(-c4ccncc4)nc4ccc(Br)cc34)CC2)cc1	·	-0.8	103.1	17.0	-3.8	3.4	·
O=C(CC1CCCCC1)OCn1nnc2ccccc2c1=O	-4.9	17.5	96.6	4.0	5.9	-1.5	·
CCOC(=O)C(CC)(CC)C(=O)/C=C/c1ccc(Br)cc1	-5.8	89.7*	102.3	0.0	4.5	-4.4	4.7
COc1cccc(-c2sc3ccccc3c2-c2ccc(OCCN3CCCCC3)cc2)c1	·	44.6	110.4	0.0	1.8	5.7	19.7
c1ccc(CCCCc2ccncc2)cc1	·	·	96.0	·	·	·	·
COc1cc(Cl)ccc1OCc1cc(C(=O)NC(C)Cc2cccnc2)no1 (stereo unspecified)	·	6.4	102.2	0.0	-6.1	0.6	·
O=C(/C=C/c1ccccc1)c1ccccc1	-16.3	11.7	·	3.0	2.3	1.3	·
O=C1CCCc2ccccc2N1Cc1ccc(F)cc1	-6.9	52.1*	99.1	2.0	-1.4	-0.8	1.2
CC(C)CCn1c(C(C)O)nc2ccccc21 (stereo unspecified)	-8.7	86.7*	106.6	0.0	9.1	5.5	-0.2
CCOc1ccc(N2CC(C(=O)Nc3ccccc3OC)CC2=O)cc1 (stereo unspecified)	1.6	36.0	105.2	0.0	1.0	-1.3	·
Cc1cc(C)nc(NS(=O)(=O)c2ccc(Br)cc2)n1	-7.6	14.1	102.0	1.0	-2.8	3.9	-4.9
